From PubChem BioAssay (NCATS) come the findings set out here.

Records with an inconclusive call do not appear. Entries that show only a call come without a potency. A number with no mark means an inactive call. Active and inactive are the calls of the source. Calls come from the whole dose curve.

This test can be described thus: Cytotoxicity counterscreen for inhibitors of SARS-CoV-2 cell entry (AID 1645845). Note: nearly all actives have a fitted effect of over 50% in size. Conditions: cell viability (SARS-CoV-2 entry assay cells); series mostly up to 57.1 µM. Put shortly:
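After a 15 min room-temperature ATPLite 1step step, luminescence reflected ATP remaining in HEK293-ACE2 cells exposed to compound for 1 h plus 48 h at 37 C, with percent activity set by cell and no-cell controls.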
(In general: A counterscreen serves to expose hits that act by an unwanted route or on another target.)
With `O=C(O)[C@H](O)c1ccccc1`, the Potency entry was “inactive”.

Consider `CCCCCC=CCC=CCCCCCCCC(=O)OCC`, for which the Potency entry was “inactive”.

As to `C=CC1=C(C(=O)O)N2C(=O)[C@@H](NC(=O)/C(=N\O)c3csc(N)n3)[C@H]2SC1` (stereo in doubt), the Potency result is “inactive”.

`OCCc1ccccc1`: the Potency entry was “inactive”.

Regarding `NC(CO)(CO)CO`, the Potency entry was “inactive”.

As for `Cc1cnc(NC(=O)C2=C(O)c3ccccc3S(=O)(=O)N2C)s1`, the Potency entry was “inactive”.

As to `NC(=O)c1ccccc1O`, the Potency entry is “inactive”.

For `CCOC(=O)c1ccc(OCCN2C[C@H](O)[C@@H](O)[C@H](O)[C@H]2CO)cc1`, the Potency result was “inactive”.

For the compound `O=C(NCC(O)CO)c1c(I)c(C(=O)NCC(O)CO)c(I)c(N(CCO)C(=O)CO)c1I` (stereo not given), the Potency result is “inactive”.

For `CC(=O)OC(C)OC(=O)C(C)c1ccc(-c2ccccc2)c(F)c1` (stereo not given), the Potency result is “inactive”.

Turning to `CCCCCCCN(CC)CCCC(O)c1ccc(NS(C)(=O)=O)cc1` (stereo not given), the Potency entry is “inactive”.

Consider `CCn1cc(C(=O)O)c(=O)c2cnc(N3CCCC3)nc21`, for which the activity change, negative = cytotoxicity was 1.65% [at 11.3 µM].

With `CS(=O)(=O)c1ccc([C@@H](O)[C@@H](CO)NC(=O)C(Cl)Cl)cc1`, the Potency entry is “inactive”.

Consider `N[C@@H](CCC(=O)N[C@@H](CS)C(=O)NCC(=O)O)C(=O)O`, for which the Potency entry is “inactive”.

For `CCOC(=O)C1=C(COCCN)NC(C)=C(C(=O)OC)C1c1ccccc1Cl` (stereo not given), the Potency entry was “inactive”.

On to `CCCCCCCCCCCCCCCCOP(=O)([O-])OCC[N+](C)(C)C`, for which the Potency result is “inactive”.

With `CCN(CC)CC#CCOC(=O)C(O)(c1ccccc1)C1CCCCC1` (stereo not given), the Potency result is “inactive”.

In the case of `COCCOC(=O)C1=C(C)NC(C)=C(C(=O)OC(C)C)C1c1cccc([N+](=O)[O-])c1` (stereo not given), the Potency entry was “inactive”.

Consider `OC[C@H]1O[C@@H](Oc2ccc(O)cc2)[C@H](O)[C@@H](O)[C@@H]1O`, for which the Potency result was “inactive”.

For the compound `O=C1[O][Bi][O]c2ccccc21`, the outcome was “inactive [at 0.702 µM]”.

As for `CCOc1cc(CC(=O)N[C@@H](CC(C)C)c2ccccc2N2CCCCC2)ccc1C(=O)O`, the Potency entry was “inactive”.

With `NCCNCCNCCNCCN`, the outcome was “inactive [at 11.3 µM]”.

As for `CC(C)Cc1ccc(CC(=O)O)cc1`, the Potency result was “inactive”.

With `NCCCNCCSP(=O)(O)O`, the activity change, negative = cytotoxicity was -16.9% [at 11.3 µM].

In the case of `Nc1ncn([C@H]2C[C@H](O)[C@@H](CO)O2)c(=O)n1`, the Potency result was “inactive”.

Take `CC(=O)CC(c1ccc([N+](=O)[O-])cc1)c1c(O)c2ccccc2oc1=O` (stereo not given): the Potency entry is “inactive”.

As for `Nc1ccc(C(=O)O)cc1`, the Potency result was “inactive”.

As to `CCOc1cc(OCC)c(C(=O)CCC(=O)O)cc1OCC`, the Potency result is “inactive”.

With `CSCC[C@H](NC(=O)[C@H](Cc1ccc(OS(=O)(=O)O)cc1)NC(=O)[C@@H](N)CC(=O)O)C(=O)NCC(=O)N[C@@H](Cc1c[nH]c2ccccc12)C(=O)N[C@@H](CCSC)C(=O)N[C@@H](CC(=O)O)C(=O)N[C@@H](Cc1ccccc1)C(N)=O`, the Potency entry was “inactive”.

As for `Cc1ccc(C(=O)C(C)CN2CCCCC2)cc1` (stereo not given), the Potency entry is “inactive”.

Turning to `CCCCCN(CCCOC)C(=O)C(CCC(=O)O)NC(=O)c1ccc(Cl)c(Cl)c1` (stereo not given), the Potency result was “inactive”.

In the case of `C/C(=C(\CCO)SS/C(CCO)=C(\C)N(C=O)Cc1cnc(C)nc1N)N(C=O)Cc1cnc(C)nc1N`, the Potency result was “inactive”.

Take `CCOCCn1c(C2CCN(CCc3ccc(C(C)(C)C(=O)O)cc3)CC2)nc2ccccc21`: the Potency result was “inactive”.

As for `CCc1cc(C(N)=S)ccn1`, the Potency result was “inactive”.

As to `NC(N)=NS(=O)(=O)c1ccc(N)cc1`, the Potency result was “inactive”.

Consider `O=P(O)(O)C(Sc1ccc(Cl)cc1)P(=O)(O)O`, for which the outcome was “inactive [at 0.702 µM]”.

With `CC(=O)Nc1ccc(CC(=O)O)cc1`, the Potency result was “inactive”.

For the compound `Cc1ccc(C(C)C)cc2c(C)ccc1-2`, the Potency entry was “inactive”.

Turning to `Nc1c(I)cc(I)c(C(=O)N(CCC(=O)O)c2ccccc2)c1I`, the Potency entry was “inactive”.

With `Nc1nc(-c2ccccc2)c(Br)c(=O)[nH]1`, the Potency result was “inactive”.
